# Reference: PubChem BioAssay AID1259418 (Broad Institute, 2018)
# The whole screen tested about 3,400 compounds, of which about 840 (25%) were called active. About 11% were inconclusive and are not listed. The list is a sample of the results. Entries with a potency or affinity are not part of this list. Values without a mark were called inactive.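 How the source made its calls: active means fitted half-maximal concentration of signal decrease at or below twice the sample's top tested concentration; inconclusive means flat curve between -70 and -30 percent, or poor fit; inactive means flat within 30 percent, signal rise, or potency above limit.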
# Assay: inhibitors of Toxoplasma growth in IFN-γ-primed HeLa – cell-based, ME49Luc, luciferase, 72 h, dose response (AID 1259418)
# Settings: T. gondii ME49Luc in IFN-y HeLa, active compounds read low, -100% = high-dose IFN-γ control wells; at 19.5 µM unless noted
row,SMILES,max activity
1,COc1ccc(Cl)cc1NC(=O)Nc1ccc(-c2nc(-c3ccccc3)co2)cc1,-16.1% [at 0.68 µM]
2,COc1ccc(CNC(=O)CC2N=C3c4ccccc4N=C(SCc4ccccc4Cl)N3C2=O)cc1 (centres undefined),18.1% [at 0.68 µM]
3,O=C(CCC1N=C2c3ccccc3N=C(SCc3ccccc3Cl)N2C1=O)NCc1cccs1 (centres undefined),20.4% [at 5 µM]
4,COc1ccc(CNC(=O)CC2N=C3c4ccccc4N=C(SCc4cc(=O)n5cc(Cl)ccc5n4)N3C2=O)cc1 (centres undefined),-22.2%
5,COc1ccccc1CNC(=O)CC1N=C2c3ccccc3N=C(SCc3cc(=O)n4ccccc4n3)N2C1=O (centres undefined),17.5% [at 0.16 µM]
6,COc1ccccc1CNC(=O)CCC1N=C2c3ccccc3N=C(SCc3ccccc3Cl)N2C1=O (centres undefined),-11% [at 0.35 µM]
7,O=C(CCC1N=C2c3ccccc3N=C(SCc3ccccc3F)N2C1=O)NCc1ccco1 (centres undefined),61.5% [at 10 µM]
8,COc1ccccc1CNC(=O)CC1N=C2c3ccccc3N=C(SCc3ccc(Cl)cc3)N2C1=O (centres undefined),28% [at 5 µM]
9,COc1ccccc1CNC(=O)CCC1N=C2c3ccccc3N=C(SCc3ccccc3F)N2C1=O (centres undefined),8.88%
10,COc1ccc(CNC(=O)CCC2N=C3c4ccccc4N=C(SCc4ccccc4Cl)N3C2=O)cc1 (centres undefined),-10.1% [at 0.16 µM]
11,Cc1nc(OCC(=O)Nc2cc(Cl)ccc2C)c2ccccc2n1,25.9% [at 0.16 µM]
12,CCOC(=O)C1CCCN(c2nc(-c3ccc(OC)cc3)nc3ccccc23)C1 (centres undefined),-19.8% [at 0.16 µM]
13,N#CCSC1=Nc2ccccc2C2=NC(CCC(=O)NCc3cccs3)C(=O)N12 (centres undefined),19.3% [at 1.35 µM]
14,O=C(CC1N=C2c3ccccc3N=C(SCc3ccccc3F)N2C1=O)NCc1ccccc1 (centres undefined),8.54% [at 0.16 µM]
15,CCOC(=O)CSC1=Nc2ccccc2C2=NC(CC(=O)NCc3cccs3)C(=O)N12 (centres undefined),29.5%
16,O=C(CC1N=C2c3ccccc3N=C(SCc3ccccc3F)N2C1=O)NCc1ccc(F)cc1 (centres undefined),15.6% [at 0.68 µM]
17,Cc1ccc(-c2coc(-c3ccc(NC(=O)NCCc4ccccc4)cc3)n2)cc1,19.3% [at 2.6 µM]
18,COc1ccc(-c2nc(Nc3cc(OC)cc(OC)c3)c3ccccc3n2)cc1,19% [at 5 µM]
19,COc1ccc(-c2nc(Nc3ccccc3F)c3ccccc3n2)cc1,11.7%
20,COc1ccc(-c2nc(NC3CCCCC3)c3ccccc3n2)cc1,-27.2% [at 5 µM]
21,Clc1ccc(-c2nc(NC3CCCCCC3)c3ccccc3n2)cc1,14.3% [at 10 µM]
22,Clc1ccc(-c2nc(NC3CCCCC3)c3ccccc3n2)cc1,16.4%
23,COc1ccc(-c2nc(NC3CCCCCC3)c3ccccc3n2)cc1,19.2% [at 0.16 µM]
24,COc1ccc(-c2nc(Nc3ccc(Cl)cc3C)c3ccccc3n2)cc1,-19.8% [at 10 µM]
25,Cc1cnc(N2CC[C@H]3CN(CC(=O)N(C)C)S(=O)(=O)[C@@H]3CC2)nc1,21.5%

row,SMILES,max activity
1,O=C(CCc1ccc2nc(-c3ccccc3)[nH]c2c1)N1CCC(N2CCCCC2)CC1,57.7%
2,c1ccc(-n2ncc3c(NC4CCCCCCCCCCC4)ncnc32)cc1,53.5% [at 10 µM]
3,Cc1nc(-c2ccc(F)cc2)sc1-c1ccc(SCCN2CCCCC2)nn1,10.2% [at 0.16 µM]
4,Cc1ccc(Cn2c(=O)c3nn(C)cc3n3c(=O)n(Cc4nc(-c5cccc(C)c5)oc4C)nc23)cc1,8.72% [at 10 µM]
5,COc1ccc(-c2nc(N3CCN(c4cc(C)ccc4C)CC3)c3ccccc3n2)cc1,11.7% [at 0.68 µM]
6,O=C(CC1N=C2c3ccccc3N=C(SCc3cccc(Cl)c3)N2C1=O)NC1CCCCC1 (centres undefined),-15.8% [at 0.16 µM]
7,O=C(CCC1N=C2c3ccccc3N=C(SCc3ccccc3F)N2C1=O)NC1CCCCC1 (centres undefined),96.1%
8,Cc1ccc(CSC2=Nc3ccccc3C3=NC(CC(=O)NC4CCCCC4)C(=O)N23)cc1 (centres undefined),39.6%
9,O=C(CC1N=C2c3ccccc3N=C(SCc3ccccc3Cl)N2C1=O)NC1CCCCC1 (centres undefined),14%
10,Cc1cccc(C(=O)N2CCC3(CC2)Nc2ccc(Cl)cc2-n2cccc23)c1,5.23%
11,COc1ccc(OC)c(NC(=O)Nc2ccc(-c3nc(-c4ccccc4)co3)cc2)c1,13.4% [at 0.68 µM]
12,COc1ccc(-c2nc(Nc3cccc(C(F)(F)F)c3)c3ccccc3n2)cc1,-7.84% [at 5 µM]
13,N#C[C@@H]1[C@@H](c2ccc(-c3cccnc3)cc2)[C@H](CO)N1C(=O)Nc1ccc(F)cc1,48.3% [at 10 µM]
14,CCOc1cccc(-c2noc(-c3nnn(Cc4nc(-c5ccc(C)cc5)oc4C)c3C)n2)c1,-11.7% [at 0.68 µM]
15,CN1C(=O)CCc2cc(NC(=O)c3cnccn3)ccc21,158% [at 10 µM]
16,COc1ccc(-c2nc(Nc3cc(Cl)ccc3OC)c3ccccc3n2)cc1,12.5% [at 0.68 µM]
17,Cc1ccc2c(c1)cc(S(=O)(=O)c1ccccc1)c(=O)n2CC(=O)NCC1CCCO1 (centres undefined),-10.7% [at 10 µM]
18,CCOc1ccccc1NC(=O)N1CCN(Cc2nc(-c3ccc(C)cc3)oc2C)CC1,-15.8%
19,COc1ccc(OC)c(CNc2nc(-c3ccc(Cl)cc3)nc3ccccc23)c1,14.3%
20,N#C[C@H]1[C@@H](c2ccc(-c3cccc(F)c3)cc2)[C@@H](CO)N1C(=O)NC1CCCC1,14.8% [at 2.6 µM]
21,N#C[C@@H]1[C@@H](c2ccc(-c3cccc(F)c3)cc2)[C@H](CO)N1C(=O)NC1CCCC1,20.3% [at 10 µM]
22,Cc1nc(-c2ccc(F)cc2)sc1-c1ccc(SCc2ccccc2)nn1,20.5% [at 10 µM]
23,COc1ccc(-c2nc(N3CCN(c4cc(Cl)ccc4C)CC3)c3ccccc3n2)cc1,23.2% [at 1.35 µM]
24,Cc1ccccc1-c1nc(CN2CCN(C(=O)NC3CCCCC3)CC2)c(C)o1,-12% [at 0.35 µM]
25,Cc1cccc(-c2nc(Cn3nnc(-c4nc(-c5ccc(C(F)(F)F)cc5)no4)c3C)c(C)o2)c1,-7.24% [at 0.16 µM]

row,SMILES,max activity
1,Cc1ccc(C)c(N2CCN(c3nc(-c4ccc(Cl)cc4)nc4ccccc34)CC2)c1,16.9%
2,CC(C)Cc1ccc(S(=O)(=O)N2CCC3(CC2)NCCN=C3NCc2ccc3c(c2)OCO3)cc1,12.4% [at 10 µM]
3,Cc1ccc(S(=O)(=O)N2CCC3(CC2)NCCN=C3NCc2ccc3c(c2)OCO3)c(C)c1,-18.3%
4,O=S(=O)(c1ccc2c(c1)CCCC2)N1CCC2(CC1)NCCN=C2NCc1ccc2c(c1)OCO2,10.2%
5,COc1ccccc1NC(=O)COc1nc(C)nc2ccccc12,14.7%
6,COc1ccc(S(=O)(=O)N2CCC[C@@H]2C(=O)NCCc2csc(C)n2)cc1OC,10.7% [at 10 µM]
7,O=C(Cc1ccccc1)N1CCC2(CC1)CC(N1CCCC1)CO2 (centres undefined),17.6% [at 2.6 µM]
8,CC(C)CCNC(=O)Cn1c(=O)c(S(=O)(=O)c2ccccc2)cc2ccccc21,-14% [at 0.16 µM]
9,CCN1C(=O)CCc2cc(NC(=O)Cc3ccc(OC)cc3)ccc21,7.03% [at 2.6 µM]
10,COCC(=O)Nc1ccc2c(c1)CCC(=O)N2C,6.56% [at 0.16 µM]
11,COc1cccc(CCC(=O)Nc2ccc3c(c2)CCC(=O)N3C)c1,3.19%
12,CCN1C(=O)CCc2cc(NC(=O)Cc3ccc(Cl)cc3)ccc21,8.3% [at 2.6 µM]
13,CN1C(=O)CCc2cc(NC(=O)c3cccc(C(F)(F)F)c3)ccc21,6.55% [at 0.68 µM]
14,CN1C(=O)CCc2cc(NC(=O)Cc3c(F)cccc3Cl)ccc21,-7.19% [at 5 µM]
15,COc1ccc(CC(=O)Nc2ccc3c(c2)CCC(=O)N3C)cc1Cl,7.75% [at 10 µM]
16,CN1C(=O)CCc2cc(NC(=O)C3CC3)ccc21,-5.59% [at 0.16 µM]
17,COc1cc(OC)c(NC(=O)Nc2ccc(-c3nc(-c4ccccc4)co3)cc2)cc1Cl,24.2%
18,CCOC(=O)CSc1nc(NCCc2ccc(OC)c(OC)c2)c2ccccc2n1,24.2% [at 0.68 µM]
19,Cc1ccc(-c2nc(CN3CCN(C(=O)Nc4ccccc4C(F)(F)F)CC3)c(C)o2)cc1,15.9% [at 0.16 µM]
20,O=C(Nc1ccc(-c2nc(-c3ccccc3)co2)cc1)c1ccc2c(c1)OCO2,22.1% [at 0.35 µM]
21,COc1ccc(OC)c(NC(=O)Nc2ccc(-c3nc(-c4ccc(C)cc4C)co3)cc2)c1,12.1% [at 0.35 µM]
22,COc1cccc(-c2nc3c(s2)CN(C(=O)Nc2ccc(Br)cc2)CC3)c1,6.77%
23,Cc1ccc(-c2nc(Cn3nnc(-c4nc(-c5ccc(OCC(C)C)cc5)no4)c3C)c(C)o2)cc1,21.2% [at 0.16 µM]
24,CCOC(=O)C1CCN(S(=O)(=O)c2cc(-c3nc(C(C)(C)C)cs3)cs2)CC1,7.71% [at 0.68 µM]
